VACV mCherry inh: vaccinia inhibition (mCherry reporter); Vaccinia virus mCherry reporter infection, fluorescence; Potency, µM (doses to about 36.5 µM), hits mostly inhibitors; hit rate 0.63% among 310,000; AID 720579; calls by dose curve; tested in A549 cells; also: nearly all actives have a fitted effect of over 35% in size
Vaccinia Venus: inhibitors of vaccinia virus (Venus reporter) | Potency, µM (top dose mostly 36.5 µM), most hits filed as inhibitors | Vaccinia virus Venus reporter expression, fluorescence | hit rate 0.46% among 330,000; calls by dose curve; tested in A549 cells; also: nearly all actives have a fitted effect of over 30% in size
HCV inhibitor: blocks hepatitis C virus; Huh7.5.1 HCVcc-Cre infection, luciferase reporter, 44 h; Potency, µM (top dose mostly 41.8 µM), hits mostly inhibitors; hit rate 3.4% among 340,000
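After 44 h co-culture of compound, cells and HCVcc-Cre (~0.5 moi), substrate is added for 15 min at room temperature and luciferase measured over 15 sec. Cells were seeded at 1,000/well and pre-cultured 4 h.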
HCMV antiviral: human cytomegalovirus inhibition; AID 1259415; HFF cells, HCMV-luciferase reporter, 72 h; hits give low values; hit rate 4.5% among 410,000; activity change, negative = inhibition, % at 57.5 µM; in the data active = activity change below about -60%; inconclusive = no clear call, values can overlap the other calls; inactive = above about -39%
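Human foreskin fibroblasts infected with luciferase-reporter HCMV at MOI 1 PFU/cell, compounds at two doses. Luciferase measured 72 h post infection; normalized to buffer-only basal and Salinomycin (10uM) controls.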
FMDV inh: blocks foot and mouth disease virus; AID 1159524; FMDV antiviral cell-based qHTS; hit rate 1.2% among 410,000; Potency, µM (top dose mostly 57.9 µM), most hits filed as inhibitors; calls by dose curve; tested in HEK293T cells; also: read-out not given here; nearly all actives have a fitted effect of over 45% in size
Sm TGR inh: inhibitors of Schistosoma mansoni thioredoxin glutathione reductase; Q962Y6; purified TGR, DTNB reduction, TNB absorbance 405 nm; Potency, µM (series often up to 114 µM), hits mostly inhibitors; hit rate 3% among 360,000; also: nearly all actives have a fitted effect of over 60% in size
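First, TGR (20 nM dispensed) and NADPH were mixed with compound. Second, a 15 min room-temperature incubation followed. Third, further NADPH and then DTNB were added to start the reaction. Finally, TNB absorbance was monitored kinetically.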
Numbers stand for hits; – = inactive; ? = inconclusive; · = no result shown; ! = a repeat was not active; [ ] = another dose, or the depositor's remark. Compounds with a hit are over-represented: about 9.3% of the library has one in this group of screens. Unless noted, calls follow the shape of the dose curve; as a rule, active = well fitted curve in the direction sought with a large enough effect; inconclusive = small, poorly fitted or top-dose-only effect, or another doubt; inactive = no such curve, though single readings can be large; an effect the other way counts as inactive or inconclusive.

SMILES	VACV mCherry inh	Vaccinia Venus	HCV inhibitor	HCMV antiviral	FMDV inh	Sm TGR inh
Clc1cccc(CSc2ccc(-c3ccco3)nn2)c1	–	–	–	–	–	7.1µM
CCOc1c(/C=C(\C#N)C(N)=O)c2ccccc2n1CC	–	–	?	-67	?	–
CCOC(=O)N1CCN(Cc2ccc(O)c3ncccc23)CC1	?	?	4.47µM	–	–	0.282µM
CC1=C([N+](=O)[O-])C(c2cccc(Br)c2)C2=C(N1)c1ccccc1C2=O (stereo not drawn)	·	·	?	-89.7	?	?
C#CCNC(=O)c1cc(-c2ccccc2)sc1N	?	–	·	–	–	·
COC(=O)c1cccc(NC(=O)Nc2ccc(Cl)cc2)c1	–	–	?	-67.0	–	–
CS(=O)(=O)N(Cc1ccccc1)c1ccc(C(=O)Nc2ccc(Cl)cc2)cc1	–	–	·	-87.7	?	–
Cc1ccc(C23CC4CC(CC(NC(=O)NCCN(C)C)(C4)C2)C3)cc1	–	?	?	–	–	–
COC(=O)c1ccccc1NC(=O)CCC(=O)N1CC(C)Oc2ccc(C)cc21 (stereo not drawn)	–	–	–	–	–	–
COc1ccc(S(=O)(=O)N2CCN(C(=O)/C=C/c3ccco3)CC2)cc1	–	–	–	–	–	8.91µM
CC1=C(C(=O)Nc2ccccc2)C(c2ccccn2)n2nc(SCc3ccccc3Cl)nc2N1 (stereo not drawn)	–	–	·	?	–	–
COc1cc(OC)cc(C(=O)N/N=C/c2ccc(OC)c(COc3ccc(F)cc3)c2)c1	–	–	?	–	–	–
CCOc1ccccc1CN1CCN(Cc2ccc3cc(F)ccc3n2)CC1CCO (stereo not drawn)	·	·	–	–	–	35µM
CC(C)(C)c1nc(S(=O)(=O)c2ccc(Cl)cc2)c(N2CCOCC2)o1	·	·	–	–	–	8.91µM
O=[N+]([O-])c1cc2ccccc2c(O)c1O	?	–	·	-100.3	–	·
COc1ccccc1N1CCN(CC(=O)c2c(C)[nH]c3ccccc23)CC1	–	–	–	–	·	31.6µM
Cc1cccc(Nc2nc(N)c([N+](=O)[O-])c(N3CCN(C)CC3)n2)c1	?	?	?	–	–	–
O=C(C1CC(=O)N(c2ccc(Cl)cc2)C1)N1CCOCC1 (stereo not drawn)	–	–	–	–	–	–
COc1ccc(NC(=O)Nc2cccc(OC)c2)cc1	–	–	–	–	·	·
CCN(c1ccccc1)S(=O)(=O)c1ccc(C(=O)Nc2cccc(NC(C)=O)c2)cc1	·	·	–	–	?	·
O=C1CCCN1CCCNCCCn1cnc2c(OCc3ccccc3)ncnc21	–	–	–[8.37 µM]	–	?	·
CCOc1cc(C=C2C(=O)NC(=O)NC2=O)ccc1OS(=O)(=O)c1ccccc1	·	–	–	·	–	22.4µM
CN(Cc1ccccc1)Cc1nc2c(c(=O)n(C)c(=O)n2C)n1Cc1ccc(Cl)cc1	·	·	14µM	–	–	–
Cc1ccc(N(C(=O)c2sc(C)nc2C)C(C(=O)NCc2ccco2)c2ccccc2)cc1 (stereo not drawn)	–	–	–	?	·	–
Cc1c(C(=O)N(C)Cc2cccc(F)c2)oc2c(Cl)cccc12	–	–	–	–	7.08µM	–
SMILES	VACV mCherry inh	Vaccinia Venus	HCV inhibitor	HCMV antiviral	FMDV inh	Sm TGR inh
CCOc1c(Br)cc(CNc2ccc3c(c2)OCCO3)cc1OC	?	?	?	-82	25µM	?
CC(C)OP(=O)(OC(C)C)C(Nc1cccc(C(=O)O)c1)c1ccccc1 (stereo not drawn)	–	–	–	–	8.9µM	–
Cc1ccc(C(=O)N/C(=C/c2ccc(C(C)C)cc2)C(=O)NCCCN2CCOCC2)cc1	·	·	–	–	–	–
Cc1ccc(C)c(S(=O)(=O)NCc2ccncc2)c1	–	–	?	–	–	–
CC(=O)C(C)n1c(CN(C)Cc2ccccc2)nc2c1c(=O)n(C)c(=O)n2C (stereo not drawn)	–	–	?	–	–	–
CC(C)(Sc1cc(C(C)(C)C)c(O)c(C(C)(C)C)c1)Sc1cc(C(C)(C)C)c(O)c(C(C)(C)C)c1	–	–	–[8.37 µM]	–	–	–
C#CCNc1c2c(nc3ncnn13)CC(C)CC2 (stereo not drawn)	–	–	–	-101.3	–	22.4µM
O=[N+]([O-])c1ccc(-c2nc3ccc([N+](=O)[O-])cc3[nH]2)cc1	–	?	?	–	?	–
CC[C@@H](C(=O)[C@@H](C)[C@@H](O)[C@H](C)[C@@H]1O[C@@H]([C@@H](CC)C(=O)O)CC[C@@H]1C)[C@H]1O[C@]2(C=C[C@@H](O)[C@]3(CC[C@@](C)([C@H]4CC[C@](O)(CC)[C@H](C)O4)O3)O2)[C@H](C)C[C@@H]1C	2.5µM	11µM	0.35µM	-98	?	·
c1ccc(OCCOCCOc2ccccc2)cc1	–	–	1.1µM	–	–	·
CN(O)/C=C/C(=O)c1ccc(Br)cc1	–	–	–	?	–	8.91µM
COc1cccc(N2CCN(C(=O)/C=C/c3ccco3)CC2)c1	–	–	–	–	–	22.4µM
Cc1ccc2nc3sc(C(=O)N4CCOCC4)c(N)c3cc2c1	?	–	–	-68.5	10µM	–
CCOC(=O)CNC(=O)C(CC(N)=O)NC(=O)OC(C)(C)C (stereo not drawn)	·	·	–	–	–	–
OC1(c2cccc(C(F)(F)F)c2)CCN(c2ccc(-c3ccccc3)nn2)CC1	–	–	?	–	–	–
C#Cc1ccc(NC(=O)C2(C)CCN2C(=O)c2cc(C)n(C)n2)cc1 (stereo not drawn)	–	–	·	–	?	·
O=C(/C=C/c1cccnc1)c1ccc([N+](=O)[O-])cc1	?	–	–	–	–	8.9µM
CCOC(=O)C1=C(C)N(c2ccc(OC)cc2)C(=O)/C1=C\c1ccc(O)c(OCC)c1	·	·	–	–	?	4.5µM
CN(C)N1C(N)=C(C#N)C(c2ccc(F)cc2)C2=C1CC(C)(C)CC2=O (stereo not drawn)	–	–	–	–	–	–
COC(=O)c1cccc(NC(=S)Nc2cccc(Cl)c2C)c1	–	–	–	–	–	–
COc1ccc(CN2C(=O)C(n3ccc4ccccc43)c3cc(OC(F)(F)F)ccc32)cc1 (stereo not drawn)	·	·	·	-91	·	·
Cc1ccc(CN2CC(C(=O)N(CC(C)C)c3c(N)n(Cc4ccccc4)c(=O)[nH]c3=O)CC2=O)cc1 (stereo not drawn)	–	–	–	–	–	·
CC(C)(CO)NCc1ccccc1OCC(=O)Nc1ccccc1	–	–	–	–	·	–
Cc1nc(C(F)(F)F)c(C(=O)N/N=C(\N)c2ccccn2)s1	2.51µM	?	12.6µM	–	–	–
COc1ccc(-c2nn(-c3ccccc3)cc2C(=O)n2nnc3ccccc32)cc1	–	–	–	–	20µM	–
SMILES	VACV mCherry inh	Vaccinia Venus	HCV inhibitor	HCMV antiviral	FMDV inh	Sm TGR inh
CCNC(=O)C1(C)CCN(C(=O)c2ccc(F)cc2Cl)C1 (stereo not drawn)	–	–	·	–	–	·
Cc1cc(C)cc(Oc2coc3c(CN(C)C)c(O)ccc3c2=O)c1	–	–	–	–	–	–
CCCCCC(=O)Nc1nnc(CCc2ccccc2)s1	–	–	–	–	–	–
Nc1c2c(nc3sc4c(c13)CCCC4)CCCCC2	·	–	?	–	–	–
CCOc1ccccc1C(=O)Nc1cccc(-c2ccc(N3CCOCC3)nn2)c1	–	–	?	–	–	–
CCCc1cnc2c(c1SCC(=O)Nc1ccc([N+](=O)[O-])cc1)c(=O)n(C)c(=O)n2C	–	?	·	–	15.8µM	–
O=c1c(-c2ccccc2)nc(-c2ccccc2)cn1O	·	–	–	–	–	–
CC(=O)Nc1sc(C)c(C)c1C(=O)OCC(=O)Nc1cc(S(=O)(=O)N2CCCCC2)ccc1Cl	–	–	–	?	–	–
